Out of some 16,000 compounds screened, about 4,000 (25%) were called active. Roughly 26% stayed inconclusive and do not appear here. These entries were drawn from the full list. A number with no mark means an inactive call. Calls follow the shape of the dose curve; as a rule, active = well fitted curve in the direction sought with a large enough effect; inconclusive = small, poorly fitted or top-dose-only effect, or effect the other way; inactive = no such curve, though single readings can be large or run the other way.
Molecular target: Cytochrome P450 2C9 (Homo sapiens) (UniProt P11712)
Experiment: Cytochrome panel assay with activity outcomes
Details: recombinant CYP, pro-luciferin dealkylation, luminescence, p450-cyp2c9; series mostly up to 57.1 µM; activity, negative = inhibition: at the top concentration
% is scaled to controls: 0 for no effect and ±100 for the full control effect.

Cytochrome P450 2C9 (Homo sapiens), sequence (P11712 whole entry, looked up): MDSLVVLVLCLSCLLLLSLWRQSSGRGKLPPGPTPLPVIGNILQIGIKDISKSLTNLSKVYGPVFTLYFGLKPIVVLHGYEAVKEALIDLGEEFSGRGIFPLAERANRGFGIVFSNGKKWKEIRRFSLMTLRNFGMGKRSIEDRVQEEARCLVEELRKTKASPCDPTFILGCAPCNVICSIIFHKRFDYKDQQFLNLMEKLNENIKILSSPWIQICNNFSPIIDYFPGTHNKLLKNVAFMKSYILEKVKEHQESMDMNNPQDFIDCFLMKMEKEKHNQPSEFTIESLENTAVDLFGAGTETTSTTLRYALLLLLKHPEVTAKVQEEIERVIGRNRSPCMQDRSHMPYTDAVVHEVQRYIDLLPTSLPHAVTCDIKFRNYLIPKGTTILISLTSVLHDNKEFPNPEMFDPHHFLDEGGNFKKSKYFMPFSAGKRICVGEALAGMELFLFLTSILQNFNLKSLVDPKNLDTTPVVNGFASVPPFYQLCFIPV

Structure (SMILES)	AC50	activity, negative = inhibition
COC(=O)N1CCC2(CCN(C(=O)Nc3ccc(OC)cc3)CC2)CC1	–	-9.69%
Cc1nc(SCC(=O)Nc2c(C)n(C)n(-c3ccccc3)c2=O)nc(C)c1C	–	31.5%
CNC(=S)NNC(=O)COc1ccccc1C	–	32.9%
CC1=C(C(=O)OCc2ccccc2)C(c2cccnc2)c2c(n(C)c(=O)n(C)c2=O)N1 (stereo unspecified)	4.47 µM (active)	–
COc1ccc(C(=O)N2CCC3(CCCN(C)C3)CC2)cc1	–	-17.7%
CN1CCCC1CCNC1C2CC3CC(C2)CC1C3 (stereo unspecified)	–	29.2%
Cc1ccc(C(=O)COC(=O)CNC(=O)C(c2ccccc2)c2ccccc2)cc1[N+](=O)[O-]	–	4.36%
O=C(O)[C@@H]1CCCN1	–	1.2% [at 11.4 µM]
CCN(CC)S(=O)(=O)c1ccc(C(=O)Nc2ncn(Cc3ccccc3)n2)cc1	11.2 µM (active)	–
Cc1ccc(-c2nc(-c3nccc4ccccc34)oc2-c2ccccc2)cc1	–	-0.601% [at 11.4 µM]
CC(=O)N(/N=C1\Sc2ccccc2C1=O)c1ccccc1C	14.1 µM (active)	–
CC1(C)CC(=O)c2cnc(N)nc2C1	–	-20%
O=C(NCCc1ccc(Cl)cc1)C1CCN(S(=O)(=O)N2CCC3(CC2)OCCO3)CC1	7.08 µM (active)	–
Cn1nnnc1SCc1ccccc1[N+](=O)[O-]	–	-16.4%
Cc1c(NC(=O)Nc2c(Cl)cccc2Cl)c(=O)n(-c2ccccc2)n1C	–	-2.44% [at 11.4 µM]
COc1cccc(-c2ccc3ncnc(NCc4cnc(C)cn4)c3c2)c1	–	-22.3% [at 2.29 µM]
CCCc1nnc(SCC(=O)O)n1/N=C/c1ccc2c(c1)OCO2	–	-24.4%
CCOC(=O)c1c(CC(C)C)csc1NC=O	10 µM (active)	–
CN(Cc1ccco1)c1ncnc2ccc(-c3cccnc3)cc12	–	-16.8% [at 2.29 µM]
CN(C)C(=C(C#N)C#N)N1CCN(c2ccc(Cl)c(Cl)c2)CC1	12.6 µM (active)	–
CCS(=O)(=O)NCCc1cc2ccc(C)cc2[nH]c1=O	–	-10%

Structure (SMILES)	AC50	activity, negative = inhibition
O=C(NCCCc1ccccc1)c1cccs1	15.8 µM (active)	–
Cc1noc(C)c1-c1nccc(NCc2cccs2)n1	–	-12.6% [at 2.29 µM]
CC(C)(C)C(=O)OCOC(=O)[C@@H]1N2C(=O)[C@@H](NC(=O)[C@H](N)c3ccccc3)[C@H]2SC1(C)C	–	-31.6% [at 25.6 µM]
COc1cccc(-c2nc(N(C)Cc3ccco3)c3ccccc3n2)c1	–	-10.2% [at 2.29 µM]
Cc1ccc2nc(N/N=C/c3ccccc3C#N)nc(-c3ccccc3)c2c1	7.08 µM (active)	–
CCCC/C=C/C(NC(=O)c1ccco1)c1ccccc1 (stereo unspecified)	15.8 µM (active)	–
CCn1c(=O)cc(OCC(=O)Nc2cccnc2)c2ccccc21	15.8 µM (active)	–
c1ccc(C2CCC(N3CCC(N4CCCCC4)CC3)CC2)cc1 (stereo unspecified)	–	-7.45%
CCCCn1c(NCc2ccccc2NS(=O)(=O)c2ccc(C)cc2)nc2ccccc21	1.58 µM (active)	–
O=C(Nc1c2c(nn1-c1ccc(F)cc1)CS(=O)(=O)C2)C12CC3CC(CC(C3)C1)C2	–	-21.8%
O=S(=O)(c1ccccc1)N1CCC2(CCCN(c3ncccn3)C2)CC1	1 µM (active)	–
CN(C)CCCN1c2ccccc2C(C)(C)c2ccccc21	–	-4.58% [at 11.4 µM]
CCCNC(=O)OC[C@H]1O[C@@H](CCO/N=C\[C@@H](NS(=O)(=O)c2ccc(C)cc2)[C@H](C)/C=C\CC(=O)OC)C=C[C@@H]1Oc1ccc(OC)cc1	3.98 µM (active)	–
CCN1CCN(CC(=O)N2c3ccccc3CC2C)CC1 (stereo unspecified)	–	-5.36%
CNCC[C@@H](Oc1ccccc1C)c1ccccc1	–	1.68%
CC(=O)c1ccc(NC(=O)C(Cc2ccccc2)NC(=O)c2ccco2)cc1 (stereo unspecified)	14.1 µM (active)	–
Cc1ccc([C@@]2(C)CC/C(=N/N=C3\CC[C@](C)(c4ccc(C)c(C)c4)c4cc(C)c(C)cc43)c3cc(C)c(C)cc32)cc1C	–	-6.14% [at 11.4 µM]
CCNc1ncc2nc(-c3ccc(F)cc3)c(=O)n(C[C@H]3CCCO3)c2n1	–	18.5%
CS(=O)(=O)Nc1c(O)ccc2c1CCC[C@H]2C1=NCCN1	–	13.5%
COc1ccccc1CN1CC[C@@]2(CCCN(S(C)(=O)=O)C2)C1	–	6.39%
COc1ccc(C(C(=O)NCc2ccccc2)N(Cc2cccs2)C(=O)c2cnccn2)cc1 (stereo unspecified)	7.94 µM (active)	–

Structure (SMILES)	AC50	activity, negative = inhibition
CCC(C)NC(=O)C1CCCN(C(=O)NC2CCCCC2)C1 (stereo unspecified)	20 µM (active)	–
Cc1ccc(S(=O)(=O)N(CC(=O)N2CCN(c3ccc(F)cc3)CC2)C2CCCCC2)cc1	3.55 µM (active)	–
O=C(Oc1ccccc1)N1CCC2(CCCN(c3ccc(-c4ccccc4)cc3)C2)CC1	–	17.5%
CCn1cnc2sc(C(=O)N3CCN(c4ccc(OC)cc4)CC3)c(C)c2c1=O	7.94 µM (active)	–
CCn1c(SCC(=O)NC2CCCCC2)nc2c(c1=O)SC(C)C2 (stereo unspecified)	–	4.71%
COc1cc(C(=O)Nc2ccc3c(c2)OCCO3)c(-n2cnnn2)cc1OC	–	-8.95%
N[C@H](Cc1ccc(Cl)cc1)C(=O)O	–	23.1%
CCSC1=C(C#N)C2(CCCCC2)C(C#N)=C(N)N1	2.82 µM (active)	–
CCCN=C(N)NCCC[C@H](N)C(=O)O	3.98 µM (active)	–
Cc1ccc(/C=N\NC(=O)c2cc(OCC(F)(F)F)ccc2OCC(F)(F)F)cc1	–	-1.33%
Cc1cc(C)n(CCCNCC(O)c2ccccc2)n1 (stereo unspecified)	inactive	–
CCOc1cc(NC(=S)Nc2cccc(C)c2)c(OCC)cc1NC(=O)CC(C)C	–	-19.7%
COc1ccc(C(=O)N/N=C(\C)Cn2nc([N+](=O)[O-])cc2C)cc1	–	-17.7%
Cc1nc(NS(=O)(=O)c2ccc(Br)cc2)c2c3c(sc2n1)CCC3	0.224 µM (active)	–
Cc1ccc([N+](=O)[O-])cc1NC(=S)NC(=O)CC(C)(C)C	2.24 µM (active)	–
Cc1ccc(C(CC(N)=O)c2ccco2)cc1 (stereo unspecified)	–	-7.64%
O=C(O)[C@@H](O)Cc1ccccn1	–	-2.15% [at 11.4 µM]
N#Cc1ccc(OC(=O)c2ccc(N=C(N)N)cc2)cc1	–	12.7% [at 11.4 µM]
O=C(O)CN1CCN(Cc2ccccc2Cl)C1=O	–	-29.3%
